Reference: PubChem BioAssay
A number with no mark means an inactive call. For some of these results: Results with a measured potency or affinity are listed apart. Activity calls are given as the source filed them. Unless noted, no rule for the calls is given here.

Key:
[1] = antimalarial activity against Dd2 strain (AID 2302;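 active = growth inhibition above 50% at the single 2 µM test dose, taken to imply half-maximal potency below 2 µM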;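 also: 0% = DMSO untreated growth and 100% = chloroquine plus artemisinin killed control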); details: P. falciparum Dd2 in RBCs, LDH growth readout, 72 h; at 2 µM; stronger effect = higher value
[2] = HepG2 cytotoxicity, primary screen, cytotoxicity control for P. falciparum antimalarial project, cell-based, ATP luminescence (AID 2303;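 active = inhibition above 50%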;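 also: 0% = DMSO wells and 100% = digitonin-killed cells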); details: HepG2 viability, 24-48 h, at 10 µM, stronger effect = higher value
[3] = target: L-lactate dehydrogenase (Plasmodium falciparum (isolate CDC / Honduras)) (UniProt Q27743); assay: PfLDH activity inhibition – cell lysate, 3D7 strain, counter-screen for P. falciparum growth inhibition project (AID 2304);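 also: 0% = vehicle and 100% = reference inhibitor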; details: P. falciparum 3D7 crude extract, LDH APAD/NBT absorbance; at 2 µM; stronger effect = higher value
L-lactate dehydrogenase (Plasmodium falciparum (isolate CDC / Honduras)), sequence (Q27743 whole entry, looked up): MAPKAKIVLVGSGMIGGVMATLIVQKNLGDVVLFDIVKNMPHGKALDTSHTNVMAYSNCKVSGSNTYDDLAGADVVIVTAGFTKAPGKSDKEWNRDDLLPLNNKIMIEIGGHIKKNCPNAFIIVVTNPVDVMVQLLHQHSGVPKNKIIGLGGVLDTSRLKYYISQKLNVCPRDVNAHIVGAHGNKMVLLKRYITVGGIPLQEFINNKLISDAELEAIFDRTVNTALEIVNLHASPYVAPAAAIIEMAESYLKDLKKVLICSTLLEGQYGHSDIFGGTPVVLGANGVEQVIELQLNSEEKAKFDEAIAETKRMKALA

[4] = inhibition of 3D7 malaria parasite growth – strain 3D7 (AID 2306);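 also: 0% = DMSO wells and 100% = chloroquine plus artemisinin control wells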; details: P. falciparum 3D7 erythrocytic growth, LDH absorbance, 72 h; at 2 µM; stronger effect = higher value
[5] = target: Calcium-dependent protein kinase 1 (Plasmodium falciparum (isolate 3D7)) (UniProt P62344); assay: PfCDPK1 kinase inhibitors, biochemical, TCAMS library (AID 1159585; cut-off not given, nearly all actives have IC50 up to about 0.98 µM;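 also: inhibitors leave more ATP so luminescence rises with inhibition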); details: recombinant PfCDPK1, Kinase-Glo ATP depletion luminescence
Calcium-dependent protein kinase 1 (Plasmodium falciparum (isolate 3D7)), sequence (P62344 whole entry, looked up): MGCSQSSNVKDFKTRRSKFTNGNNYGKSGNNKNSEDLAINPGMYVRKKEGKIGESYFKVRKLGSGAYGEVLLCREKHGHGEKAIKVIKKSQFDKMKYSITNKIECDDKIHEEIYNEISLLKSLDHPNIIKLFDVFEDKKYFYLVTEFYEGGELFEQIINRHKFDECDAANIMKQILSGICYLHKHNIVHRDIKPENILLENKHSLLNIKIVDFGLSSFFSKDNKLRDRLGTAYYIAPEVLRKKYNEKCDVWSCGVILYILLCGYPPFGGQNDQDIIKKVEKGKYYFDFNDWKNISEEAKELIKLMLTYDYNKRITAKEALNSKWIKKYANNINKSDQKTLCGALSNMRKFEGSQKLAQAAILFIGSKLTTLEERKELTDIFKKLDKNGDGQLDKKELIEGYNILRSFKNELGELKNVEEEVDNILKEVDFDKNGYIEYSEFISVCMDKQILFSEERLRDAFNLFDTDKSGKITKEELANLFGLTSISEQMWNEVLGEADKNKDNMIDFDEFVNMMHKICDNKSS

[6] = target: Plasmodium falciparum protein kinase 6 (PK6, PF3D7_1337100) (UniProt Q8IDW1); assay: PfPK6 kinase inhibitors, biochemical, TCAMS library (AID 1159586); details: recombinant PfPK6, Kinase-Glo ATP depletion luminescence
Plasmodium falciparum protein kinase 6 (PK6, PF3D7_1337100), sequence (Q8IDW1 1-305): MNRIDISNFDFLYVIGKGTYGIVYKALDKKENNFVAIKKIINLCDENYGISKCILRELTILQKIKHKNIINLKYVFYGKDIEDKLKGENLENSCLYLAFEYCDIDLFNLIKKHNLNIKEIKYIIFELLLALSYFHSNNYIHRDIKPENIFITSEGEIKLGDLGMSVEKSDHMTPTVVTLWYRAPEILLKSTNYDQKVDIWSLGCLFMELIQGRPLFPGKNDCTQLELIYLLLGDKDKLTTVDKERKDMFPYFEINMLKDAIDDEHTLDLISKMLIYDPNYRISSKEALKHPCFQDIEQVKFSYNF

[7] = target: Protein kinase 7 (PK7), Plasmodium falciparum 3D7 (PF3D7_0213400) (UniProt Q7YTF7); assay: inhibition of Plasmodium PK7 catalytic activity – biochemical, TCAMS antimalarial set, Kinase-Glo luminescence (AID 1159587); details: recombinant PfPK7, Kinase-Glo ATP depletion luminescence
Protein kinase 7 (PK7), Plasmodium falciparum 3D7 (PF3D7_0213400), sequence (Q7YTF7 1-343): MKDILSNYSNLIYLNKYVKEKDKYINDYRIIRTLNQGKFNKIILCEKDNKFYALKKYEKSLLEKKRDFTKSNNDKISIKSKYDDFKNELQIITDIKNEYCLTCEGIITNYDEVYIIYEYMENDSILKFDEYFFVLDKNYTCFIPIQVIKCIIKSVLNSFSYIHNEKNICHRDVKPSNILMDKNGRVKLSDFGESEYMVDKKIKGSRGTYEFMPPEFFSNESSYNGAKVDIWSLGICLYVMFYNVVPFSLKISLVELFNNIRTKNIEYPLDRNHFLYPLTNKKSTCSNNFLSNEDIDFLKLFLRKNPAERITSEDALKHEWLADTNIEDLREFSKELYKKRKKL

[8] = target: Calcium-dependent protein kinase 4 (Plasmodium falciparum (isolate 3D7)) (UniProt Q8IBS5); assay: PfCDPK4 kinase inhibitors, biochemical, TCAMS library (AID 1159588; cut-off not given, nearly all actives have IC50 up to about 0.91 µM); details: recombinant PfCDPK4, Kinase-Glo ATP depletion luminescence
Calcium-dependent protein kinase 4 (Plasmodium falciparum (isolate 3D7)), sequence (Q8IBS5 whole entry, looked up): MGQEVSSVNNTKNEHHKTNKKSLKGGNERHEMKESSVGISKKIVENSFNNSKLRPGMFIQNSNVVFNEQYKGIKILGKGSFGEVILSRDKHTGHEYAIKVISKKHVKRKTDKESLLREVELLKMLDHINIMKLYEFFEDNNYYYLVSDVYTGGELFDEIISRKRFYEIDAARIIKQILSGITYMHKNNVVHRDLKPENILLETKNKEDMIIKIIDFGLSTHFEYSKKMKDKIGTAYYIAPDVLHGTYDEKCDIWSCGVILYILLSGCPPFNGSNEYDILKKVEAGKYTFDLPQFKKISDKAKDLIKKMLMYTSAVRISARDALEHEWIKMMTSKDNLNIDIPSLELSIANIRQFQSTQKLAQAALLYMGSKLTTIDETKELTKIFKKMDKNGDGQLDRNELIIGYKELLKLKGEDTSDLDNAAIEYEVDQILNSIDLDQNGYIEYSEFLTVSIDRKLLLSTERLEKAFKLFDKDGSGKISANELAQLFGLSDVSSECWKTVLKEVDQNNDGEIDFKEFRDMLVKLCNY

SMILES	growth inhibition [1]	inhibition [2]	inhibition [3] [%]	growth inhibition [4]	outcome [5]	outcome [6]	outcome [7]	outcome [8]
COc1ccc2nc(C)cc(NN=Cc3ccccc3[N+](=O)[O-])c2c1	99% (active)	2%	-2	101% (active)	inactive	inactive	inactive	inactive
O=C(Nc1ccc(-c2nc3ccccc3[nH]2)cc1)C1CCCN(C2CCC2)C1 (centres undefined)	5%	-1%	4	90% (active)	inactive	inactive	inactive	inactive
COc1ccccc1CNc1ncc(-c2ccsc2)c(-c2nccs2)n1	84% (active)	14%	2	91% (active)	inactive	inactive	inactive	inactive
CC(C)Cn1c2ccccc2c2nc3nc(N)nc(N)c3nc21	-1%	36%	-3	93% (active)	inactive	inactive	inactive	inactive
CN1CCN(CCNc2c3ccccc3nc3c2ccc2ccccc23)CC1	66% (active)	76% (active)	-6	101% (active)	inactive	inactive	inactive	inactive
O=C(CCc1cccnc1)Nc1cccc(-c2ccc(-c3nc4ccc(C(F)(F)F)cc4[nH]3)cc2)c1	-5%	38%	3	93% (active)	inactive	inactive	inactive	inactive
Cc1nc(NCCc2cnc[nH]2)cc(NCc2ccccc2)n1	5%	5%	-2	100% (active)	inactive	inactive	inactive	inactive
COc1ccc(COc2cc(NCCCN)nc3ccccc23)cc1	5%	3%	-4	101% (active)	inactive	inactive	inactive	inactive
COCCNCc1ccc(-c2ccc3c(Nc4ccc(F)cc4Cl)ccnc3c2)o1	100% (active)	22%	2	100% (active)	inactive	inactive	inactive	inactive
NC(N)=NC(=O)Nc1cc(Cl)c(F)c(Cl)c1	64% (active)	22%	-4	100% (active)	inactive	inactive	inactive	inactive
O=C(N[C@H]1CCN(Cc2ccc(OC3CCN(Cc4ccccc4)CC3)c(Br)c2)C1)c1ccc(Cl)c(Cl)c1	30%	55% (active)	-1	100% (active)	inactive	inactive	inactive	inactive
COc1cc(NC(=O)/C=C/c2ccc(-c3ccccc3)cc2)ccc1OCCN(C(C)C)C(C)C	62% (active)	58% (active)	-5	94% (active)	inactive	inactive	inactive	inactive
COc1ccccc1C1CCN(C2CCC(NC(=O)/C=C/c3ccc4c(c3)OC(F)(F)O4)CC2)CC1 (centres undefined)	31%	52% (active)	-2	98% (active)	inactive	inactive	inactive	inactive
COc1ccc(Nc2nccc(NCCNC(=O)c3cc4ccccc4s3)n2)cc1	7%	6%	-1	98% (active)	inactive	inactive	inactive	inactive
CCCCCC(C)C(C)c1cc(O)c2c(c1)OC(C)(C)CC2(O)c1ccnn1C (centres undefined)	95% (active)	20%	4	98% (active)	inactive	inactive	inactive	inactive
Nc1nc(Nc2cccc(O)c2)nc2ccccc12	79% (active)	25%	4	96% (active)	inactive	inactive	inactive	inactive
COc1ccc(S(=O)(=O)Nc2cc(Br)cc3c2OCCC3)cc1N1CCN(C(=O)C(Cl)(Cl)Cl)CC1	51% (active)	4%	-2	90% (active)	inactive	inactive	inactive	inactive
COc1cc(-c2nc3ccc(N4CCN(C)CC4)cc3[nH]2)cc(OC)c1OC	15%	6%	0	87% (active)	inactive	inactive	inactive	inactive
COc1cc(F)c2ncc(Cl)c(C(O)CN3CCC(NC(=O)c4ccc5c(c4)NC(=O)CS5)CC3)c2c1 (centres undefined)	68% (active)	15%	1	98% (active)	inactive	inactive	inactive	inactive

SMILES	growth inhibition [1]	inhibition [2]	inhibition [3] [%]	growth inhibition [4]	outcome [5]	outcome [6]	outcome [7]	outcome [8]
Cc1cccc2[nH]c(-c3ccc(-c4cccc(NC(=O)c5ccncc5)c4)cc3)nc12	8%	46%	-7	98% (active)	inactive	inactive	inactive	inactive
CC(C)c1ncc(-c2ccncc2)c(C2CCC(CNC(=O)c3cccnc3)CC2)n1 (centres undefined)	88% (active)	-14%	1	89% (active)	inactive	inactive	inactive	inactive
Fc1cccc(Nc2nc(NCc3ccc(OCc4ccccc4)cc3)nc(Nc3cccc(F)c3)n2)c1	14%	5%	1	84% (active)	inactive	inactive	inactive	inactive
COc1cccc(CNC[C@@H](O)[C@H](Cc2ccccc2)NC(=O)c2cc(C(C)C)cc(N3CCCC3=O)c2)c1	61% (active)	1%	-4	95% (active)	inactive	inactive	inactive	inactive
CC(CN1CCN(C)CC1)C(=O)Nc1cccc(-c2ccc(-c3nc4ccccc4[nH]3)cc2)c1 (centres undefined)	38%	2%	-1	95% (active)	inactive	inactive	inactive	inactive
COc1ccc2nc(-c3ccccc3)cc(NN=Cc3ccc([N+](=O)[O-])cc3)c2c1	100% (active)	89% (active)	7	102% (active)	inactive	inactive	inactive	inactive
S=C(NCCN1CCOCC1)Nc1ccccc1	1%	3%	1	94% (active)	inactive	inactive	inactive	inactive
C=CCOc1ccc(-c2c(C)[nH]c(C)c(Br)c2=O)cc1	96% (active)	5%	-3	98% (active)	inactive	inactive	inactive	inactive
O=C(C=Cc1ccc(Cl)c(Cl)c1)NCCCCCN1CCCC(CCCNC(=O)c2sc3ccccc3c2Cl)C1 (centres undefined)	32%	82% (active)	-3	88% (active)	inactive	inactive	inactive	inactive
Cc1cc2c(cc1C(F)(F)F)N(C(=O)Nc1cc(C(=O)NC3CCN(Cc4ccccc4)C3)cc(C(F)(F)F)c1)CC2 (centres undefined)	97% (active)	22%	0	101% (active)	inactive	inactive	inactive	inactive
COc1ccc2nc3cc(Cl)ccc3c(NCCCCN3CCNCC3)c2c1	75% (active)	29%	-5	102% (active)	inactive	inactive	inactive	inactive
COc1ccccc1NC(=O)NC1CCN(CCCCCNC(=O)/C=C/c2ccc(Cl)c(Cl)c2)CC1	15%	4%	-1	100% (active)	inactive	inactive	inactive	inactive
CSc1ccc(CN2CCC(NC(=O)c3ccc(-c4cccc(C(F)(F)F)c4)s3)CC2)cc1	9%	68% (active)	-2	90% (active)	inactive	inactive	inactive	inactive
Cc1cc(NN=Cc2cccc(Cl)c2)c2ccc(F)cc2n1	98% (active)	-2%	-4	101% (active)	inactive	inactive	inactive	inactive
Cc1ccc(C(=O)Nc2cccc([N+](=O)[O-])c2)cc1S(=O)(=O)N1CC(C)CC(C)C1 (centres undefined)	42%	24%	-1	100% (active)	inactive	inactive	inactive	inactive
O=C(N[C@H](Cc1ccc(Cl)cc1)C(=O)N1CCN(c2ccnc3cc(Cl)ccc23)CC1)[C@H]1Cc2ccccc2CN1	41%	16%	5	85% (active)	inactive	inactive	inactive	inactive
COc1c(C)[nH]c(C)c(-c2ccc(Oc3cccc(C(F)(F)F)c3)cc2)c1=O	96% (active)	40%	3	98% (active)	inactive	inactive	inactive	inactive
c1cc(CNCC2CCCO2)cc(-c2csc(-c3nc4ccccc4[nH]3)c2)c1 (centres undefined)	6%	5%	2	91% (active)	inactive	inactive	inactive	inactive
CCCC(C)N(Cc1ccc(C(C)(C)C)cc1)C(=O)c1cccc(C#N)c1 (centres undefined)	45%	14%	-9	86% (active)	inactive	inactive	inactive	inactive
